Reference: PubChem BioAssay
Unmarked numbers belong to inactive results. Entries that show only a call come without a potency. For some of these results: Potency and affinity values are given separately. Activity calls are given as the source filed them. Unless noted, the rule behind the calls is not given here.

Legend:
[1] = antimalarial activity against Dd2 strain (AID 2302;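 active = growth inhibition above 50% at the single 2 µM test dose, taken to imply half-maximal potency below 2 µM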); details: P. falciparum Dd2 in RBCs, LDH growth readout, 72 h; at 2 µM; active compounds read high
[2] = human hepatoma cell viability loss – ATP luminescence, cytotoxicity control for P. falciparum antimalarial project, primary screen (AID 2303;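 active = inhibition above 50%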); details: HepG2 viability, 24-48 h, at 10 µM, active compounds read high
[3] = target: L-lactate dehydrogenase (Plasmodium falciparum (isolate CDC / Honduras)) (UniProt Q27743); test: PfLDH activity inhibition – cell lysate, 3D7 strain, counter-screen for P. falciparum growth inhibition project (AID 2304); details: P. falciparum 3D7 crude extract, LDH APAD/NBT absorbance; at 2 µM; active compounds read high
L-lactate dehydrogenase (Plasmodium falciparum (isolate CDC / Honduras)), sequence (Q27743 whole entry, looked up): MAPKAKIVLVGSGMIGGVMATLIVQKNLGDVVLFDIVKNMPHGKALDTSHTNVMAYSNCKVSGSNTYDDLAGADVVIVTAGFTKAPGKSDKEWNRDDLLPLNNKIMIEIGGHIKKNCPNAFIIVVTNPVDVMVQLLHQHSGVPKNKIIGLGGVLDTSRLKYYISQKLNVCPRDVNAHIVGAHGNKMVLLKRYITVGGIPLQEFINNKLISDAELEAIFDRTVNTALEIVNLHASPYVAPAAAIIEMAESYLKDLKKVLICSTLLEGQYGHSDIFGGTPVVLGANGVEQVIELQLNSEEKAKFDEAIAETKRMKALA

[4] = inhibition of 3D7 malaria parasite growth – strain 3D7 (AID 2306); details: P. falciparum 3D7 erythrocytic growth, LDH absorbance, 72 h; at 2 µM; active compounds read high
[5] = target: Calcium-dependent protein kinase 1 (Plasmodium falciparum (isolate 3D7)) (UniProt P62344); test: PfCDPK1 kinase inhibitors, biochemical, TCAMS library (AID 1159585; cut-off not given, nearly all actives have IC50 up to about 0.98 µM;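 note: inhibitors leave more ATP so luminescence rises with inhibition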); details: recombinant PfCDPK1, Kinase-Glo ATP depletion luminescence
Calcium-dependent protein kinase 1 (Plasmodium falciparum (isolate 3D7)), sequence (P62344 whole entry, looked up): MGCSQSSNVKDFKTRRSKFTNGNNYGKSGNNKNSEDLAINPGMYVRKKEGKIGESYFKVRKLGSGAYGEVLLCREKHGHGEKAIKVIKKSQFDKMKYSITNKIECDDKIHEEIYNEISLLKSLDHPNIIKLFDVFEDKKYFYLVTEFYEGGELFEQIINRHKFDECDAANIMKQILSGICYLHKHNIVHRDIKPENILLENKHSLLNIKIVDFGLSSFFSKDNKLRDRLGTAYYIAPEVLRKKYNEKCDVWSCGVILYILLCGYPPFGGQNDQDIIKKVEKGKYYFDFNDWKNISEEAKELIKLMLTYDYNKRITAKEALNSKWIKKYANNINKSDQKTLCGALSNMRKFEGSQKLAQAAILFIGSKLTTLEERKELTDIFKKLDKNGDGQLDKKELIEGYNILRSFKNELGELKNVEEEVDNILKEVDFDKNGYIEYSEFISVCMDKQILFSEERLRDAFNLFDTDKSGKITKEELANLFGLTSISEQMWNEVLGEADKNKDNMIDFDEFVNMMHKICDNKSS

[6] = target: Plasmodium falciparum protein kinase 6 (PK6, PF3D7_1337100) (UniProt Q8IDW1); test: PfPK6 kinase inhibitors, biochemical, TCAMS library (AID 1159586); details: recombinant PfPK6, Kinase-Glo ATP depletion luminescence
Plasmodium falciparum protein kinase 6 (PK6, PF3D7_1337100), sequence (Q8IDW1 1-305): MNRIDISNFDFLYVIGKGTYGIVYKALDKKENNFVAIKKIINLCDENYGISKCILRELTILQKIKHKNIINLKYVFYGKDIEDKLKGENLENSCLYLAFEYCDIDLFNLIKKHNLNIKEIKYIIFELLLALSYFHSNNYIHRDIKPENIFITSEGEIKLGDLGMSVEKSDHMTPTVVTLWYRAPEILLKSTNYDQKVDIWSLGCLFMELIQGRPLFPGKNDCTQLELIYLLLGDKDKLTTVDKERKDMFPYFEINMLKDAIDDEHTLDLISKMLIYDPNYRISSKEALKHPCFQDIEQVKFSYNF

[7] = target: Protein kinase 7 (PK7), Plasmodium falciparum 3D7 (PF3D7_0213400) (UniProt Q7YTF7); test: inhibition of Plasmodium PK7 catalytic activity – biochemical, TCAMS antimalarial set, Kinase-Glo luminescence (AID 1159587); details: recombinant PfPK7, Kinase-Glo ATP depletion luminescence
Protein kinase 7 (PK7), Plasmodium falciparum 3D7 (PF3D7_0213400), sequence (Q7YTF7 1-343): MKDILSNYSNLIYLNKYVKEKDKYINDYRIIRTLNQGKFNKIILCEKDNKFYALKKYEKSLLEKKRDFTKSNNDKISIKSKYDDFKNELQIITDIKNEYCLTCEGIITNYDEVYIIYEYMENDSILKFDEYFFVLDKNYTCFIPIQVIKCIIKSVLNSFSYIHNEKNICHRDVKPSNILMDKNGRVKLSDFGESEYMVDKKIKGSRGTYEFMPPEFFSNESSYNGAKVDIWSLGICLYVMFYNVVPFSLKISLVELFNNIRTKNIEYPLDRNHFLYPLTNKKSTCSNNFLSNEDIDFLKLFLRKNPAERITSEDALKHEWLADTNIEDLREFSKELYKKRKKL

[8] = target: Calcium-dependent protein kinase 4 (Plasmodium falciparum (isolate 3D7)) (UniProt Q8IBS5); test: PfCDPK4 kinase inhibitors, biochemical, TCAMS library (AID 1159588; cut-off not given, nearly all actives have IC50 up to about 0.91 µM); details: recombinant PfCDPK4, Kinase-Glo ATP depletion luminescence
Calcium-dependent protein kinase 4 (Plasmodium falciparum (isolate 3D7)), sequence (Q8IBS5 whole entry, looked up): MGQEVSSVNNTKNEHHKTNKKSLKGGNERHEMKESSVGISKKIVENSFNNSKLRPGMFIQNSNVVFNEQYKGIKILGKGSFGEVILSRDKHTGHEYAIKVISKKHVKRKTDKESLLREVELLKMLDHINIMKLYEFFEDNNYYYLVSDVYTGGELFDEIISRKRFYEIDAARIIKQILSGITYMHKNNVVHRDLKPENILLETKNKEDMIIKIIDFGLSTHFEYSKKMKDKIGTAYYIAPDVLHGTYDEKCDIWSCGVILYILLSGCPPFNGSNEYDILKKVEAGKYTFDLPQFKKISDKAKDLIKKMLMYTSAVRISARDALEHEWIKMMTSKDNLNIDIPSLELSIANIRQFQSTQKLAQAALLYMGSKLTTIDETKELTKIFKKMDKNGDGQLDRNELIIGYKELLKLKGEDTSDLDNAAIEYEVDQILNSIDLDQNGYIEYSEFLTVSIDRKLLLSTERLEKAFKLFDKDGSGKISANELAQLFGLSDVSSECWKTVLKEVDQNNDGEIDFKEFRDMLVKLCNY

Row | Compound | growth inhibition [1] | inhibition [2] | inhibition [3] [%] | growth inhibition [4] | outcome [5] | outcome [6] | outcome [7] | outcome [8]
1 | C=CC[C@@H](C(=O)OCC)[C@@H]1[C@@H](N(CC=C)C(=O)OC(C)(C)C)CCN1C(=O)OCc1ccccc1 | 68% (active) | 2% | 4 | 92% (active) | inactive | inactive | inactive | inactive
2 | Cc1ncccc1-c1cccc2c(NC(=O)Nc3ccc4nccc(N5CCN(C)CC5)c4c3)cccc12 | 96% (active) | 19% | -6 | 101% (active) | inactive | inactive | inactive | inactive
3 | CC(C)C[C@@H](/C=N/N1CCOC1=O)NC(=O)[C@H](CC(C)C)NC(=O)c1ccc(OCCN2CCOCC2)cc1 | 87% (active) | 5% | 6 | 92% (active) | inactive | inactive | inactive | inactive
4 | COc1ccc(CN2C(=S)N(Cc3ccccc3)C(=O)C2CC(=O)Nc2ccccc2)cc1OC (stereo not drawn) | 73% (active) | 6% | -2 | 96% (active) | inactive | inactive | inactive | inactive
5 | CC(=O)N1N=C(c2ccc(F)cc2)Sc2c1nc(-c1ccccc1)n2C(C)=O | 67% (active) | -11% | -1 | 99% (active) | inactive | inactive | inactive | inactive
6 | N#Cc1ccc(N[C@@H](CC2CCCCC2)C(=O)Nc2ccc(-c3ccccc3)cc2)c2ccccc12 | 99% (active) | 34% | -8 | 100% (active) | inactive | inactive | inactive | inactive
7 | Oc1c(Cl)cc(Nc2nccc(Nc3ccc(Oc4ccccc4)cc3)n2)cc1Cl | 26% | 8% | -5 | 99% (active) | inactive | inactive | inactive | inactive
8 | CC(=O)Nc1cc(C(=O)Nc2cccc(-c3csc(-c4nc5ccccc5[nH]4)c3)c2)ccc1C | 66% (active) | 31% | 3 | 94% (active) | inactive | inactive | inactive | inactive
9 | COc1ccc(C(=O)N2CCC(CN3CCOC(c4ccccc4)(c4ccccc4)C3)CC2)cc1 | 96% (active) | 19% | 5 | 95% (active) | inactive | inactive | inactive | inactive
10 | c1ccc2c3c(ccc2c1)Sc1c(ccc2ccccc12)N3 | 31% | -7% | 0 | 92% (active) | inactive | inactive | inactive | inactive
11 | CCNc1cc(C(=O)N[C@@H](Cc2cc(F)cc(F)c2)[C@H](O)CNCc2cccc(C(F)(F)F)c2)cc(N2CCCCS2(=O)=O)c1 | 80% (active) | 1% | -8 | 99% (active) | inactive | inactive | inactive | inactive
12 | O=S(=O)(NCCN1CCCC1)c1ccc(-c2ccc(CNCc3ccccc3)cc2)cc1F | 39% | 35% | 4 | 83% (active) | inactive | inactive | inactive | inactive
13 | CN(C)CCNC(=O)c1csc(Nc2ccc(Cl)c(Cl)c2)n1 | 100% (active) | 4% | -3 | 100% (active) | inactive | inactive | inactive | inactive
14 | CCNc1cc(CC)nc(Nc2ccc(C)cc2)n1 | 24% | 22% | -1 | 100% (active) | inactive | inactive | inactive | inactive
15 | COc1cc(F)c2nccc([C@@H](O)CN3CC[C@@H](NC(=O)OCc4ccccc4)[C@@H](F)C3)c2c1 | 100% (active) | 44% | 2 | 99% (active) | inactive | inactive | inactive | inactive
16 | COc1ccccc1CCNc1nc(C)cc(NCCC(=O)Nc2ccccc2)n1 | 24% | 7% | 0 | 101% (active) | inactive | inactive | inactive | inactive
17 | COc1ccc2nc3cc(Cl)ccc3c(NCCCCN)c2c1 | 62% (active) | 52% (active) | 7 | 101% (active) | inactive | inactive | inactive | inactive
18 | O=C(Nc1cccc(-c2ccc(-c3nc4ccccc4[nH]3)cc2)c1)c1cccnc1 | 1% | 18% | -5 | 100% (active) | inactive | inactive | inactive | inactive
19 | O=C(/C=C/c1ccc(Cl)c(Cl)c1)NC1CCC(CN2CCC(c3nc4ccccc4s3)CC2)CC1 (stereo not drawn) | 32% | 50% (active) | -4 | 87% (active) | inactive | inactive | inactive | inactive
20 | CCCNC(=O)C1CCN(C(c2ccc(Cl)cc2)c2ccc(Cl)cc2)CC1 | 96% (active) | 7% | 4 | 98% (active) | inactive | inactive | inactive | inactive
21 | CC(C)c1ncc(-c2ccncc2)c(C2CCC(CNC(=O)c3cccnc3)CC2)n1 (stereo not drawn) | 88% (active) | -14% | 1 | 89% (active) | inactive | inactive | inactive | inactive

Row | Compound | growth inhibition [1] | inhibition [2] | inhibition [3] [%] | growth inhibition [4] | outcome [5] | outcome [6] | outcome [7] | outcome [8]
22 | CN(C)c1cccc(-c2cnc3ccc(NCc4cccc(Cl)c4)nn23)c1 | 98% (active) | 11% | -3 | 99% (active) | inactive | inactive | inactive | inactive
23 | CCOc1cc2c(cc1OCC)C(c1cc(OC)c(O)cc1Cl)NCC2 (stereo not drawn) | 97% (active) | 15% | -7 | 100% (active) | inactive | inactive | inactive | inactive
24 | CC(=O)Nc1ncc(C(=O)Nc2ccc(-c3cccc(-c4nc5ccc(C(F)(F)F)cc5[nH]4)c3)cc2)s1 | 92% (active) | 79% (active) | 3 | 101% (active) | inactive | inactive | inactive | inactive
25 | CCN(CC)CCN(Cc1ccc(-c2ccc(C(F)(F)F)cc2)cc1)C(=O)Cn1c(SCc2ccc(F)cc2)nc(=O)c2sccc21 | 65% (active) | 51% (active) | -1 | 101% (active) | inactive | inactive | inactive | inactive
26 | O=C(Nc1ccc(-c2ccc(-c3nc4ccccc4[nH]3)s2)cc1)Nc1ccc(F)c(F)c1F | 97% (active) | 57% (active) | 5 | 99% (active) | inactive | inactive | inactive | inactive
27 | CC1(C)N=C(N)N=C(N)N1OCCCNC(=O)c1ccc(C(=O)NCCCON2C(N)=NC(N)=NC2(C)C)cc1 | 96% (active) | 0% | 3 | 91% (active) | inactive | inactive | inactive | inactive
28 | c1cc(-c2ccc(CN3CCCCC3)cc2)cc(-c2nc3ccccc3[nH]2)c1 | 79% (active) | 39% | 5 | 101% (active) | inactive | inactive | inactive | inactive
29 | CCOc1ccc(NC(C)=O)c(O)c1 | 0% | 6% | -1 | 96% (active) | inactive | inactive | inactive | inactive
30 | Nc1c(Cl)cc(C(O)CNCCCCCCOCCc2ccc(CO)s2)cc1Cl (stereo not drawn) | 71% (active) | 1% | -2 | 86% (active) | inactive | inactive | inactive | inactive
31 | CCCc1cc(Cc2cnc(N)nc2N)cc(CC)c1O | -3% | 56% (active) | -3 | 87% (active) | inactive | inactive | inactive | inactive
32 | CC(Cc1ccc(OCCN2CCN(c3cccc(C(F)(F)F)c3)CC2)cc1)NCC(O)c1cccc(C(F)(F)F)c1 (stereo not drawn) | 91% (active) | 11% | 0 | 97% (active) | inactive | inactive | inactive | inactive
33 | O=C(Nc1n[nH]c2nc(-c3ccco3)c(Br)cc12)c1ccc(CN2CCCC2)cc1 | 53% (active) | 1% | 2 | 101% (active) | inactive | inactive | inactive | inactive
34 | COc1ccc2ncc(F)c(CCN3CC[C@@H](CNCc4cc5c(cn4)OCS5)C3)c2n1 | 29% | 3% | 0 | 98% (active) | inactive | inactive | inactive | inactive
35 | Oc1ccccc1CCNC1CCc2ccccc2C1 (stereo not drawn) | 95% (active) | -4% | 4 | 96% (active) | inactive | inactive | inactive | inactive
36 | CC1(C)N=C(N)N=C(N)N1OCCNCc1ccc(Cl)cc1 | -2% | 5% | -5 | 95% (active) | inactive | inactive | inactive | inactive
37 | CC(Cc1ccc(COc2ccc(CC(CO)NCCc3cccc(Cl)c3)cc2)cc1)NCCc1cccc(Cl)c1 (stereo not drawn) | 86% (active) | 99% (active) | 5 | 101% (active) | inactive | inactive | inactive | inactive
38 | COc1ccc(C2C(C(=O)Nc3cc(C)ccc3OC)c3ccccc3C(=O)N2C)cc1 (stereo not drawn) | 3% | 3% | 1 | 86% (active) | inactive | inactive | inactive | inactive
39 | COc1cccc(C(=O)NC(c2ccc(Cl)cc2Cl)c2cc(Cl)c3cccnc3c2O)c1 (stereo not drawn) | 76% (active) | 37% | -8 | 100% (active) | inactive | inactive | inactive | inactive
40 | O=C(NC1CCN(c2ccnc3cc(Cl)ccc23)C1)c1ccc(C(F)(F)F)cc1 (stereo not drawn) | 57% (active) | 37% | 4 | 101% (active) | inactive | inactive | inactive | inactive
41 | COc1ccccc1/C=C/C(=O)N(C)C1CCN(CCCCCNC(=O)/C=C/c2ccc(Cl)c(Cl)c2)C1 (stereo not drawn) | 14% | 10% | -14 | 94% (active) | inactive | inactive | inactive | inactive
